# This is one part of a sample in which the strongest signals are shown more often than they occur.
# B1: MtEccB1 (Mycobacterium tuberculosis H37Rv), O69734 (protein)
# chain: MGLRLTTKVQVSGWRFLLRRLEHAIVRRDTRMFDDPLQFYSRSIALGIVVAVLILAGAALLAYFKPQGKLGGTSLFTDRATNQLYVLLSGQLHPVYNLTSARLVLGNPANPATVKSSELSKLPMGQTVGIPGAPYATPVSAGSTSIWTLCDTVARADSTSPVVQTAVIAMPLEIDASIDPLQSHEAVLVSYQGETWIVTTKGRHAIDLTDRALTSSMGIPVTARPTPISEGMFNALPDMGPWQLPPIPAAGAPNSLGLPDDLVIGSVFQIHTDKGPQYYVVLPDGIAQVNATTAAALRATQAHGLVAPPAMVPSLVVRIAERVYPSPLPDEPLKIVSRPQDPALCWSWQRSAGDQSPQSTVLSGRHLPISPSAMNMGIKQIHGTATVYLDGGKFVALQSPDPRYTESMYYIDPQGVRYGVPNAETAKSLGLSSPQNAPWEIVRLLVDGPVLSKDAALLEHDTLPADPSPRKVPAGASGAP
# How the values were obtained:
# Test in all cases: glycan array binding signal (z-score within array); higher = stronger binding
# Settings in all cases: glycan notation: IUPAC condensed, linker removed
# Gal(b1-6)Gal = molecular target: Gal(b1-6)Gal
# How it was run: (§1)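 The binding signal is a Z-score computed within each array and averaged over linkers. Arrays of the same protein sequence at different concentrations or buffers were also averaged together. Data originate from 3228 arrays in the Consortium for Functional Glycomics database, kept only where the protein sequence was available.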
# Gal3S6S(b1-4)GlcNAc = molecular target: Gal3S6S(b1-4)GlcNAc
# How it was run: as §1
# Gal3S6S(b1-4)GlcNAc6S = molecular target: Gal3S6S(b1-4)GlcNAc6S
# How it was run: as §1
# Gal4S6S(b1-4)GlcNAc = molecular target: Gal4S6S(b1-4)GlcNAc
# How it was run: as §1
# Gal6S(b1-4)Glc = molecular target: Gal6S(b1-4)Glc
# How it was run: as §1
# [1] = molecular target: GlcA3S(b1-3)Gal(b1-4)GlcNAc(b1-2)Man
# How it was run: as §1
# [2] = molecular target: GlcNAc(a1-4)Gal(b1-4)GlcNAc(b1-3)Gal(b1-4)GlcNAc
# How it was run: as §1
# [3] = molecular target: GlcNAc(b1-2)[GlcNAc(b1-4)]Man(a1-3)[GlcNAc(b1-2)Man(a1-6)]Man(b1-4)GlcNAc(b1-4)GlcNAc
# How it was run: as §1
# [4] = molecular target: GlcNAc(b1-3)Gal(b1-4)GlcNAc(b1-3)Gal(b1-4)GlcNAc(b1-3)Gal(b1-4)GlcNAc(b1-3)Gal(b1-4)GlcNAc(b1-2)[GlcNAc(b1-3)Gal(b1-4)GlcNAc(b1-3)Gal(b1-4)GlcNAc(b1-3)Gal(b1-4)GlcNAc(b1-3)Gal(b1-4)GlcNAc(b1-6)]Man(a1-6)[GlcNAc(b1-3)Gal(b1-4)GlcNAc(b1-3)Gal(b1-4)GlcNAc(b1-3)Gal(b1-4)GlcNAc(b1-3)Gal(b1-4)GlcNAc(b1-2)Man(a1-3)]Man(b1-4)GlcNAc(b1-4)[Fuc(a1-6)]GlcNAc
# How it was run: as §1
# [5] = molecular target: GlcNAc(b1-3)[GlcNAc(b1-6)]Gal(b1-4)GlcNAc
# How it was run: as §1
# [6] = molecular target: Man(a1-2)Man(a1-2)Man(a1-3)Man
# How it was run: as §1
# [7] = molecular target: Man(a1-3)[Man(a1-6)]Man(b1-4)GlcNAc(b1-4)[Fuc(a1-6)]GlcNAc
# How it was run: as §1
# [8] = molecular target: Neu5Ac(a2-3)Gal(b1-3)GalNAc(b1-4)[Neu5Ac(a2-3)]Gal(b1-4)Glc
# How it was run: as §1
# [9] = molecular target: Neu5Ac(a2-3)Gal(b1-3)GlcNAc(b1-6)GalNAc
# How it was run: as §1
# [10] = molecular target: Neu5Ac(a2-3)Gal(b1-3)[Fuc(a1-4)]GlcNAc(b1-3)Gal(b1-4)[Fuc(a1-3)]GlcNAc
# How it was run: as §1
# [11] = molecular target: Neu5Ac(a2-3)Gal(b1-3)]Neu5Ac(a2-3)Gal(b1-4)]GlcNAc
# How it was run: as §1
# [12] = molecular target: Neu5Ac(a2-3)Gal(b1-4)GlcNAc(b1-2)Man(a1-3)[GlcNAc(b1-4)][Neu5Ac(a2-3)Gal(b1-4)GlcNAc(b1-2)Man(a1-6)]Man(b1-4)GlcNAc(b1-4)GlcNAc
# How it was run: as §1
# [13] = molecular target: Neu5Ac(a2-3)Gal(b1-4)GlcNAc(b1-2)Man(a1-3)[Neu5Ac(a2-3)Gal(b1-4)GlcNAc(b1-2)Man(a1-6)]Man(b1-4)GlcNAc(b1-4)GlcNAc
# How it was run: as §1
# [14] = molecular target: Neu5Ac(a2-3)Gal(b1-4)GlcNAc(b1-3)Gal(b1-4)GlcNAc(b1-3)Gal(b1-4)GlcNAc(b1-2)Man(a1-3)[Neu5Ac(a2-3)Gal(b1-4)GlcNAc(b1-3)Gal(b1-4)GlcNAc(b1-3)Gal(b1-4)GlcNAc(b1-2)Man(a1-6)]GalNAc
# How it was run: as §1
# [15] = molecular target: Neu5Ac(a2-3)Gal(b1-4)GlcNAc6S
# How it was run: as §1
# [16] = molecular target: Neu5Ac(a2-3)Gal(b1-4)[Fuc(a1-3)]GlcNAc(b1-3)GalNAc
# How it was run: as §1
# [17] = molecular target: Neu5Ac(a2-6)Gal(b1-4)GlcNAc(b1-2)Man(a1-6)[Man(a1-3)]Man(b1-4)GlcNAc(b1-4)GlcNAc
# How it was run: as §1
# [18] = molecular target: Neu5Ac(a2-6)Gal(b1-4)GlcNAc(b1-2)[Neu5Ac(a2-6)Gal(b1-4)GlcNAc(b1-6)]Man(a1-6)[Neu5Ac(a2-6)Gal(b1-4)GlcNAc(b1-2)Man(a1-3)][GlcNAc(b1-4)]Man(b1-4)GlcNAc(b1-4)GlcNAc
# How it was run: as §1
# [19] = molecular target: Neu5Ac(a2-6)Gal(b1-4)GlcNAc(b1-3)Gal(b1-4)GlcNAc(b1-3)Gal(b1-4)GlcNAc(b1-2)Man(a1-3)[Neu5Ac(a2-6)Gal(b1-4)GlcNAc(b1-3)Gal(b1-4)GlcNAc(b1-3)Gal(b1-4)GlcNAc(b1-2)Man(a1-6)]GalNAc
# How it was run: as §1
# Neu5Ac(a2-6)GalNAc = molecular target: Neu5Ac(a2-6)GalNAc
# How it was run: as §1
# [20] = molecular target: Neu5Ac(a2-8)Neu5Ac(a2-3)[GalNAc(b1-4)]Gal(b1-4)Glc
# How it was run: as §1
# [21] = molecular target: Neu5Gc(a2-3)Gal(b1-4)GlcNAc
# How it was run: as §1
# [22] = molecular target: Neu5Gc(a2-3)Gal(b1-4)[Fuc(a1-3)]GlcNAc
# How it was run: as §1
# [23] = molecular target: Neu5Gc(b2-6)Gal(b1-4)GlcNAc
# How it was run: as §1
binder,measurement,setting,value
B1,glycan array binding signal (z-score),Gal(b1-6)Gal,-0.836
same,glycan array binding signal (z-score),Gal3S6S(b1-4)GlcNAc,0.192
same,glycan array binding signal (z-score),Gal3S6S(b1-4)GlcNAc6S,3.9
same,glycan array binding signal (z-score),Gal4S6S(b1-4)GlcNAc,3.03
same,glycan array binding signal (z-score),Gal6S(b1-4)Glc,0.586
same,glycan array binding signal (z-score),[1],-1.14
same,glycan array binding signal (z-score),[2],0.812
same,glycan array binding signal (z-score),[3],-0.488
same,glycan array binding signal (z-score),[4],3.92
same,glycan array binding signal (z-score),[5],-0.11
same,glycan array binding signal (z-score),[6],-1.02
same,glycan array binding signal (z-score),[7],0.339
same,glycan array binding signal (z-score),[8],3.37
same,glycan array binding signal (z-score),[9],-0.342
same,glycan array binding signal (z-score),[10],0.263
same,glycan array binding signal (z-score),[11],0.038
same,glycan array binding signal (z-score),[12],4.06
same,glycan array binding signal (z-score),[13],-1.57
same,glycan array binding signal (z-score),[14],2.66
same,glycan array binding signal (z-score),[15],1.54
same,glycan array binding signal (z-score),[16],0.588
same,glycan array binding signal (z-score),[17],0.711
same,glycan array binding signal (z-score),[18],-0.566
same,glycan array binding signal (z-score),[19],2.47
same,glycan array binding signal (z-score),Neu5Ac(a2-6)GalNAc,-0.143
same,glycan array binding signal (z-score),[20],0.156
same,glycan array binding signal (z-score),[21],-0.509
same,glycan array binding signal (z-score),[22],0.844
same,glycan array binding signal (z-score),[23],-0.779

# Source: the supplement of paper PMC8728848
